Data taken from PubChem BioAssay (NCI).
About 79,000 compounds went through this panel and 15% of them were active in at least one assay; those are over-represented in the sample as a whole. Calls of active or inactive are those of the source. No stated cut-off is given here; in the data, active means growth inhibition above about 70%; inactive means the rest.

Tests used:
[1] = NCI Yeast Anticancer Drug Screen. Data for the rad52 strain (AID 147);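 further: 0% = growth of vehicle-treated control cultures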; conditions: S. cerevisiae rad52 mutant growth inhibition, hits give high values
Summary of the method: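 The repair-mutant yeast strain was incubated with compounds, then growth was read and inhibition derived relative to vehicle.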

[2] = NCI Yeast Anticancer Drug Screen. Data for the wt1 strain (AID 149);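 further: 0% = growth of vehicle-treated wt1 cultures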; conditions: S. cerevisiae wt1 strain (SPY 50644) growth inhibition, hits give high values
Summary of the method: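 Measured: growth of wt1 yeast under compound versus vehicle treatment, reported as inhibition.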

[3] = NCI Yeast Anticancer Drug Screen. Data for the rad50EPP+ strain (AID 151);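 further: 0% = growth of vehicle-treated control cultures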; conditions: S. cerevisiae rad50 mutant strain, hits give high values
Summary of the method: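 Vehicle-normalised growth inhibition; rad50EPP+ yeast strain, altered in DNA damage repair, compound-treated.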

[4] = NCI Yeast Anticancer Drug Screen. Data for the rad50 strain (AID 155);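 further: 0% = growth of vehicle-only cultures of the same strain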; conditions: S. cerevisiae rad50 strain growth inhibition, hits give high values
Summary of the method: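 Growth of the mutant yeast was measured after compound exposure and referenced to vehicle-treated cultures.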

[5] = NCI Yeast Anticancer Drug Screen. Data for the mec2-1 strain (AID 157); conditions: S. cerevisiae mec2-1 strain, hits give high values
Summary of the method: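 Mutant yeast (mec2-1) grown with compound; growth inhibition relative to vehicle control reported.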

[6] = NCI Yeast Anticancer Drug Screen. Data for the rad14 strain (AID 159);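 further: 0% = growth of vehicle-treated control cultures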; conditions: S. cerevisiae rad14 strain growth inhibition, hits give high values
Summary of the method: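 Here, inhibition of yeast growth was measured after compound exposure, using a strain with a genetic defect in DNA damage repair and vehicle-treated cultures as the reference.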

[7] = NCI Yeast Anticancer Drug Screen. Data for the sgs1 mgt1 strain (AID 161);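 further: 0% = growth of cultures given vehicle only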; conditions: S. cerevisiae sgs1 mgt1 strain, hits give high values
Summary of the method: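 This yeast growth screen uses a strain with defined DNA-repair lesions; compound-treated growth is compared with vehicle-treated growth.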

[8] = NCI Yeast Anticancer Drug Screen. Data for the CLN2oe strain (AID 163);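 further: 0% = growth of vehicle-only control cultures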; conditions: S. cerevisiae CLN2oe strain, hits give high values
Summary of the method: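 Compounds are applied to yeast harbouring a defined cell-cycle control change; reduced growth compared with vehicle-treated controls gives the value.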

[9] = NCI Yeast Anticancer Drug Screen. Data for the bub3 strain (AID 167); conditions: S. cerevisiae bub3 mutant strain, hits give high values
Summary of the method: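 Whole-cell yeast assay. The mutant strain was incubated with compounds, and growth inhibition was determined by comparison with vehicle-treated cells.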

[10] = NCI Yeast Anticancer Drug Screen. Data for the wt2 strain (AID 169);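 further: 0% = growth of vehicle-treated yeast cultures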; conditions: S. cerevisiae wt2 strain growth inhibition, hits give high values
Summary of the method: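 Against vehicle-treated controls, the growth of yeast exposed to each compound was compared, and the inhibition was recorded.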

[11] = NCI Yeast Anticancer Drug Screen. Data for the mlh1 strain (AID 171);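 further: 0% = growth of vehicle-treated control cultures of the same strain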; conditions: S. cerevisiae mlh1 strain growth inhibition, hits give high values
Summary of the method: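 Measured: yeast growth. Reference: vehicle-treated controls. Organism: strain with a defined alteration affecting DNA damage repair or cell cycle control, treated with compound.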

[12] = NCI Yeast Anticancer Drug Screen. Data for the sgs1 strain (AID 173);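 further: 0% = growth of vehicle-only control cultures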; conditions: S. cerevisiae sgs1 mutant, hits give high values
Summary of the method: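 Each compound was added to cultures of the altered yeast strain. Growth was recorded, and inhibition was derived by comparison with vehicle controls.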

[13] = NCI Yeast Anticancer Drug Screen. Data for the mlh1 rad18 strain (AID 175); conditions: S. cerevisiae mlh1 rad18 strain growth inhibition, hits give high values
Summary of the method: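 Genetically defined yeast (DNA repair-deficient) exposed to compounds; growth inhibition determined relative to vehicle.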

[14] = NCI Yeast Anticancer Drug Screen. Data for the rad18 strain (AID 177); conditions: S. cerevisiae rad18 mutant growth inhibition, hits give high values
Summary of the method: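 Vehicle-treated cultures served as the baseline for scoring compound-induced growth inhibition in DNA-repair-mutant yeast.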

[15] = at 5.0 µM (retest, dose inferred, filed as 0.5)
[16] = at 50.0 µM (retest, dose inferred, filed as 5.0)

Measured: growth inhibition

O=S(=O)(N/N=C/c1cccc(Cl)c1)c1ccccc1
active: [1]; at 33.0 µM 88% | [1]; at 100.0 µM 99% | [2]; at 100.0 µM 99% | [4]; at 33.0 µM 87% | [4]; [16] 92% | [4]; at 50.0 µM 89.9% | [4]; at 100.0 µM 98% | [5]; at 100.0 µM 91% | [6]; at 33.0 µM 73% | [6]; at 100.0 µM 99% | [7]; [16] 86% | [8]; at 33.0 µM 84% | [8]; at 100.0 µM 82% | [9]; at 33.0 µM 79% | [9]; [16] 88% | [9]; at 100.0 µM 98% | [10]; at 33.0 µM 86% | [10]; at 100.0 µM 99% | [11]; at 33.0 µM 83% | [11]; at 100.0 µM 99% | [12]; at 33.0 µM 77% | [12]; at 100.0 µM 99% | [13]; [16] 95% | [13]; at 50.0 µM 96.8% | [14]; at 33.0 µM 86% | [14]; at 100.0 µM 99%
inactive: [1]; at 1.2 µM -4% | [1]; at 3.7 µM -3% | [1]; at 11.0 µM 8% | [2]; at 1.2 µM 0% | [2]; at 3.7 µM 4% | [2]; at 11.0 µM 3% | [2]; at 33.0 µM 65% | [3]; at 1.2 µM 4% | [3]; at 3.7 µM 8% | [3]; at 11.0 µM 18% | [3]; at 33.0 µM 18% | [3]; at 100.0 µM 25% | [4]; at 1.2 µM -1% | [4]; at 3.7 µM -1% | [4]; [15] -14% | [4]; at 11.0 µM 7% | [5]; at 1.2 µM -3% | [5]; at 3.7 µM 4% | [5]; [15] -18% | [5]; at 11.0 µM 13% | [5]; at 33.0 µM 54% | [5]; [16] 66% | [5]; at 50.0 µM 55.5% | [6]; at 1.2 µM -7% | [6]; at 3.7 µM -6% | [6]; at 11.0 µM -1% | [7]; [15] -1% | [7]; at 50.0 µM 63.7% | [8]; at 1.2 µM -10% | [8]; at 3.7 µM -7% | [8]; at 11.0 µM 27% | [9]; at 1.2 µM 1% | [9]; at 3.7 µM 1% | [9]; [15] -12% | [9]; at 11.0 µM 11% | [9]; at 50.0 µM 63.3% | [10]; at 1.2 µM -4% | [10]; at 3.7 µM -4% | [10]; at 11.0 µM 0% | [11]; at 1.2 µM -3% | [11]; at 3.7 µM 0% | [11]; at 11.0 µM 11% | [12]; at 1.2 µM 1% | [12]; at 3.7 µM 4% | [12]; at 11.0 µM 18% | [13]; [15] 57% | [14]; at 1.2 µM -3% | [14]; at 3.7 µM 1% | [14]; at 11.0 µM 29%
